# The panel holds about 83,000 compounds, 20% with a hit somewhere; the sample as a whole holds those more often.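 In brief: 96-well plates, 48 h treatment, single concentration, percent growth endpoint.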 Values without a mark were called inactive. Calls of active or inactive are those of the source. How the source made its calls: active means growth percent below 10; inactive means the rest.
# Assays:
# Test in all cases: NCI-60 one-dose screen, 48 h (100 = growth as untreated, 0 = no growth, -100 = all killed)
# Conditions in all cases: 10 µM unless noted
# NCI-H23 lung = system: NCI-H23 lung
# NCI-H226 lung = system: NCI-H226 lung
# NCI-H322M lung = system: NCI-H322M lung
# HOP-62 NSCLC = system: HOP-62 NSCLC
# NCI-H460 lung = system: NCI-H460 lung
# HOP-92 NSCLC = system: HOP-92 NSCLC
# NCI-H522 lung = system: NCI-H522 lung
# A549/ATCC NSCLC = system: A549/ATCC NSCLC
# 786-0 renal = system: 786-0 renal
# COLO 205 colon = system: COLO 205 colon
Structure (SMILES),growth (NCI-H23 lung),growth (NCI-H226 lung),growth (NCI-H322M lung),growth (HOP-62 NSCLC),growth (NCI-H460 lung),growth (HOP-92 NSCLC),growth (NCI-H522 lung),growth (A549/ATCC NSCLC),growth (786-0 renal),growth (COLO 205 colon)
COc1cc(C(=O)n2nc(NCCCc3ccccc3)c3cc(N)ccc32)cc(OC)c1OC,92.8%,89.7%,106%,93.5%,102%,88.9%,74.6%,93.3%,96.1%,113%
CN1C(=O)N(C)C2C1NN=c1s/c(=C\c3ccccc3F)c(=O)n12 (stereo not given),33.1%,57.8%,37.3%,32.9%,3.14% (active),76.8%,-8.56% (active),21%,36%,8.94% (active)
O=C1/C(=C/c2ccccc2)COc2ccc(O)cc21,97.2%,104%,99.3%,104%,103%,93.7%,73.5%,90.5%,86.9%,93.2%
COC(=O)[C@H](C)NC(=O)[C@@H]1CCCN1C(=O)CNC(=O)[C@H](C)N,105%,101%,96.5%,114%,106%,89%,96.2%,106%,98%,104%
Cc1ccc2c(c1)CC(O)CC1C(=O)N(CCO)CC(=O)N21 (stereo not given),99.3%,95.9%,105%,101%,109%,124%,82.5%,76.6%,104%,110%
COc1cc(CNC(=O)CCCC/C=C/C(C)C)ccc1OCc1cn(-c2cccc([N+](=O)[O-])c2)nn1,88%,90.9%,94.1%,97.4%,91.8%,70.4%,82.6%,92%,73.4%,107%
COc1ccc(-c2ccc(-c3ccc(C(=N)N)o3)o2)cc1,35.6%,78.2%,56.1%,46.4%,0.541% (active),27%,1.71% (active),1.8% (active),21.9%,-45.8% (active)
COc1ccc(NC(=O)c2ccc(Cl)cc2Cl)cc1,85.3%,105%,103%,107%,97.8%,104%,97.1%,96.5%,93%,101%
CCOC(=O)/C=C1\S/C(=N\Nc2cc(=O)[nH]c3ccc(OC)cc23)N(c2ccccc2)C1=O,94%,93.2%,101%,97.5%,110%,89.7%,83.3%,104%,94.4%,95.7%
Cc1nn(C)c2ncnc(Nc3ccccc3Br)c12,101%,96.3%,106%,101%,106%,104%,98.7%,99.3%,97.8%,119%
[2H]C([2H])([2H])Oc1ccc(/C=C/C(=O)/C=C(O)/C=C/c2ccc(OC([2H])([2H])[2H])c(OC([2H])([2H])[2H])c2)cc1OC([2H])([2H])[2H],34.3%,70.6%,103%,47.7%,46.7%,72.7%,14.8%,32.4%,48.9%,30.4%
CCOC(=O)c1cc(C(=O)c2cc(OC)cc(OC)c2)n2ncccc12,45.8%,57.5%,72.5%,30.7%,14.7%,47.1%,25.4%,35.3%,34.2%,-13.2% (active)
N/C(=N\c1nc2ccccc2s1)NC(=O)Nc1ccccc1,54.7%,87.8%,74.3%,30%,14.4%,53.2%,-13.2% (active),39%,52.3%,28.3%
C#CCOc1cc(/C=N/Nc2nc(-c3ccc(OC)cc3)cs2)ccc1O,58.8%,89.6%,92.4%,97%,88.4%,86.3%,76.1%,74.2%,92.6%,103%
O=C(COc1ccc(/C=C2\Oc3ccccc3C2=O)cc1)Nc1nccs1,87.6%,89.8%,89.3%,86.8%,107%,34.3%,-30.2% (active),97.5%,88.1%,107%
CS(=O)(=O)Nc1cc(-c2ccc3ncnc(Nc4cccc(Cl)c4)c3c2)cnc1Cl,6.5% (active),11.8%,1.07% (active),3.9% (active),7.81% (active),-22.5% (active),2.07% (active),-13.4% (active),5.7% (active),-49.4% (active)
FC(F)(F)c1cccc(-c2nnn(Cc3cc(-c4cccc(Cl)c4)no3)n2)c1,102%,101%,111%,108%,103%,100%,99.6%,100%,105%,112%
Cc1cc(C)n(C(=O)CSc2nc3sc4c(c3c(=O)n2-c2ccccc2)CCCCC4)n1,91.6%,98.1%,99.1%,96.3%,103%,95.1%,85.8%,97.6%,108%,115%

# Source: PubChem BioAssay (NCI)
